# According to the supplement of paper PMC12282887:
# ± gives the standard deviation of the averaged measurements.
# Test system: E. coli BW25113 marRABp lux reporter
# Assay: promoter activity interaction Z-score (Lux/OD deviation from empty-vector control); higher = stronger promoter induction by the compound
# Procedure: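 E. coli BW25113 (wild type or ΔmarA/ΔsoxS/Δrob) carrying pTU175 luxCDABE promoter reporters was grown in LB in 384-well plates at 37°C with each of 94 compounds at 4 two-fold concentrations, in biological duplicates. Luminescence and OD600 were read every 30 min for 12 h and integrated as AUC over 8 h (0-8 h WT, 1-9 h mutants). Lux AUC was divided by OD AUC; the interaction score is the residual of a Huber robust fit of each promoter against the empty-vector control, then Z-transformed per promoter.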
structure (smiles),measurement,setting,value
CN(C)[C@@H]1C(O)=C(C(N)=O)C(=O)[C@@]2(O)C(O)=C3C(=O)c4c(O)cccc4[C@@](C)(O)[C@H]3C[C@@H]12 [Tetracycline],promoter activity interaction Z-score,"0.056 µg/ml, genetic background: wild type",0.665 ± 0.88
same,promoter activity interaction Z-score,"0.056 µg/ml, genetic background: ΔmarA",1.07 ± 0.1
same,promoter activity interaction Z-score,"0.056 µg/ml, genetic background: Δrob",0.256 ± 0.36
same,promoter activity interaction Z-score,"0.056 µg/ml, genetic background: ΔsoxS",0.136 ± 0.061
same,promoter activity interaction Z-score,"0.11 µg/ml, genetic background: wild type",2.13 ± 0.84
same,promoter activity interaction Z-score,"0.11 µg/ml, genetic background: ΔmarA",1.76 ± 0.44
same,promoter activity interaction Z-score,"0.11 µg/ml, genetic background: Δrob",0.771 ± 0.16
same,promoter activity interaction Z-score,"0.11 µg/ml, genetic background: ΔsoxS",1.22 ± 0.7
same,promoter activity interaction Z-score,"0.22 µg/ml, genetic background: wild type",2.83 ± 0.4
same,promoter activity interaction Z-score,"0.22 µg/ml, genetic background: ΔmarA",3.06 ± 0.18
same,promoter activity interaction Z-score,"0.22 µg/ml, genetic background: Δrob",1.16 ± 0.43
same,promoter activity interaction Z-score,"0.22 µg/ml, genetic background: ΔsoxS",2.13 ± 0.087
same,promoter activity interaction Z-score,"0.44 µg/ml, genetic background: wild type",2.24 ± 1
same,promoter activity interaction Z-score,"0.44 µg/ml, genetic background: ΔmarA",0.451 ± 0.1
same,promoter activity interaction Z-score,"0.44 µg/ml, genetic background: Δrob",0.992 ± 0.29
same,promoter activity interaction Z-score,"0.44 µg/ml, genetic background: ΔsoxS",2.56
O=C(/C=C/C=C/c1ccc2c(c1)OCO2)N1CCCCC1 [Piperine],promoter activity interaction Z-score,"17.8 µg/ml, genetic background: wild type",-0.274 ± 0.019
same,promoter activity interaction Z-score,"17.8 µg/ml, genetic background: ΔmarA",-0.301 ± 0.051
same,promoter activity interaction Z-score,"17.8 µg/ml, genetic background: Δrob",-0.434 ± 0.098
same,promoter activity interaction Z-score,"17.8 µg/ml, genetic background: ΔsoxS",-0.317 ± 0.29
same,promoter activity interaction Z-score,"35.7 µg/ml, genetic background: wild type",-0.476 ± 0.17
same,promoter activity interaction Z-score,"35.7 µg/ml, genetic background: ΔmarA",-0.752 ± 0.41
same,promoter activity interaction Z-score,"35.7 µg/ml, genetic background: Δrob",-0.43 ± 0.21
same,promoter activity interaction Z-score,"35.7 µg/ml, genetic background: ΔsoxS",-0.378 ± 0.24
same,promoter activity interaction Z-score,"71.3 µg/ml, genetic background: wild type",-0.335 ± 0.037
same,promoter activity interaction Z-score,"71.3 µg/ml, genetic background: ΔmarA",-0.48 ± 0.25
same,promoter activity interaction Z-score,"71.3 µg/ml, genetic background: Δrob",-0.399 ± 0.2
same,promoter activity interaction Z-score,"71.3 µg/ml, genetic background: ΔsoxS",-0.463 ± 0.46
same,promoter activity interaction Z-score,"142.7 µg/ml, genetic background: wild type",-0.425 ± 0.28
same,promoter activity interaction Z-score,"142.7 µg/ml, genetic background: ΔmarA",-0.375 ± 0.13
same,promoter activity interaction Z-score,"142.7 µg/ml, genetic background: Δrob",-0.33 ± 0.27
same,promoter activity interaction Z-score,"142.7 µg/ml, genetic background: ΔsoxS",-0.0869 ± 0.48
NC[C@H](O)c1ccc(O)c(O)c1 [Noradrenalin],promoter activity interaction Z-score,"20 µg/ml, genetic background: wild type",0.189 ± 0.16
same,promoter activity interaction Z-score,"20 µg/ml, genetic background: ΔmarA",0.444 ± 0.053
same,promoter activity interaction Z-score,"20 µg/ml, genetic background: Δrob",0.108 ± 0.12
same,promoter activity interaction Z-score,"20 µg/ml, genetic background: ΔsoxS",0.239 ± 0.13
same,promoter activity interaction Z-score,"39.9 µg/ml, genetic background: wild type",0.0664 ± 0.085
same,promoter activity interaction Z-score,"39.9 µg/ml, genetic background: ΔmarA",0.371 ± 0.24
same,promoter activity interaction Z-score,"39.9 µg/ml, genetic background: Δrob",0.256 ± 0.08
same,promoter activity interaction Z-score,"39.9 µg/ml, genetic background: ΔsoxS",0.078 ± 0.037
same,promoter activity interaction Z-score,"79.8 µg/ml, genetic background: wild type",0.253 ± 0.15
same,promoter activity interaction Z-score,"79.8 µg/ml, genetic background: ΔmarA",-0.0312 ± 0.044
same,promoter activity interaction Z-score,"79.8 µg/ml, genetic background: Δrob",-0.0145 ± 0.019
same,promoter activity interaction Z-score,"79.8 µg/ml, genetic background: ΔsoxS",0.36 ± 0.27
same,promoter activity interaction Z-score,"159.6 µg/ml, genetic background: wild type",0.17 ± 0.12
same,promoter activity interaction Z-score,"159.6 µg/ml, genetic background: ΔmarA",-0.0497 ± 0.011
same,promoter activity interaction Z-score,"159.6 µg/ml, genetic background: Δrob",0.0596 ± 0.2
same,promoter activity interaction Z-score,"159.6 µg/ml, genetic background: ΔsoxS",0.217 ± 0.22
